# Laboratory results from the supplement of paper PMC4894684.
# Counter-ions that a name gives are not always drawn. ± gives the standard deviation of the averaged measurements. Screen size: about 1,000 compounds; about 15 (2%) showed an effect of 50% or more. The full list was thinned out, with strong results kept by preference.
# System: HFF
# Assay: uninfected host cell viability relative to vehicle control; higher = less host cell toxicity
# Conditions: 5 µM; 72 h; oxygen 21 %
row,Structure (SMILES),uninfected host cell viability
1,Cn1cc(C2=C(c3ccc(Cl)cc3Cl)C(=O)NC2=O)c2ccccc21,72.6 ± 4.2%
2,O=c1[nH]ccc2c(S(=O)(=O)N3CCCNCC3)cccc12 [HA 1100 hydrochloride],90 ± 3.1%
3,O=C(/C=C/c1ccccc1)NC(NC(=S)Nc1cccc2cccnc12)C(Cl)(Cl)Cl (stereo not drawn) [Salubrinal],84.55 ± 0.26%
4,O=c1cc(N2CCOCC2)oc2c1ccc1ccccc12,82.9 ± 0.9%
5,CC(C)n1nnc2cc(C(=O)O)ccc21,100 ± 2.3%
6,COCCOC(=O)C1=C(C)NC(C)=C(C(=O)OC/C=C/c2ccccc2)C1c1cccc([N+](=O)[O-])c1 (stereo not drawn) [Cilnidipine],85.8 ± 2.8%
7,COC(=O)C1=C(C)NC(C)=C(C(=O)OCCCN2CCC(c3ccccc3)(c3ccccc3)CC2)[C@H]1c1cccc([N+](=O)[O-])c1 [(S)-(+)-Niguldipine hydrochloride],76.95 ± 0.17%
8,O=C(c1ccc(F)cc1)C1CCN(CCn2c(=S)[nH]c3ccccc3c2=O)CC1 [Altanserin hydrochloride],83.2 ± 2.8%
9,CCOCC(O)COc1ccc(NC(=O)CC[S+](C)C)cc1 (stereo not drawn) [Suplatast tosylate],97.7 ± 1.6%
10,CCCCC[C@H](O)/C=C/[C@H]1[C@H](O)CC(=O)[C@@H]1CCCCCCC(=O)O [Alprostadil],91.7 ± 4.5%
11,CCN(CC)c1ccc(/C=N/NC(=O)c2ccc(O)cc2)cc1,86.7 ± 5.1%
12,CCCCN1CCC(CCC(=O)c2cc(Cl)c(N)cc2OC)CC1,85.2 ± 6.5%
13,CN1CCC(Nc2ncc3ncnc(Nc4ccc(F)c(Cl)c4)c3n2)CC1 [BIBX 1382 dihydrochloride],80.7 ± 2.1%
14,O=C(/C=C/c1ccc(O)c(O)c1)O[C@H](Cc1ccc(O)c(O)c1)C(=O)O [Rosmarinic acid],80.3 ± 1%
15,Cc1ccc2c(c1)c1c3n2CCNC3CCC1 (stereo not drawn) [Pirlindole mesylate],88 ± 6.3%
16,N[C@@H](Cc1cc(CP(=O)(O)O)cc(-c2ccccc2Cl)c1)C(=O)O,88.9 ± 6%
17,CCN(c1ccccc1)c1cc(=NC)n(C)c(C)n1,92.2 ± 1.3%
18,COc1ccc(-c2nc(C(=O)N3CCN(C)CC3)sc2-c2ccc(OC)cc2)cc1,81.4 ± 4.7%
19,Cc1[nH]c(/C=C2\C(=O)Nc3ccc(S(=O)(=O)Cc4c(Cl)cccc4Cl)cc32)c(C)c1C(=O)N1CCC[C@@H]1CN1CCCC1,89.5 ± 2.3%
20,CC1(C)CCC(C)(C)c2cc(C3(c4ccc(C(=O)O)cc4)OCCO3)ccc21,93.1 ± 2.3%
21,Cc1cc(Cn2cnc3c2CC(C(=O)O)N(C(=O)C(c2ccccc2)c2ccccc2)C3)ccc1N(C)C (stereo not drawn),82.1 ± 3.1%
22,O=C1NC(=O)c2cc(Nc3ccccc3)c(Nc3ccccc3)cc21,93.23 ± 0.27%

row,Structure (SMILES),uninfected host cell viability
1,COc1ccccc1C1(O)CCN(CCCn2c3ccccc3c3ccccc32)CC1 [NNC 05-2090 hydrochloride],81.9 ± 1.6%
2,O=C1CC2(CCCC2)CC(=O)N1CCNCC1COc2ccccc2O1 (stereo not drawn),85.64 ± 0.64%
3,Cc1c(C(=O)NN2CCOCC2)nn(-c2ccc(Cl)cc2Cl)c1-c1ccc(I)cc1,90.8 ± 2.4%
4,CC1Nc2ccc(Cl)cc2S(=O)(=O)N1 (stereo not drawn),95.27 ± 0.86%
5,O=c1oc(-c2ccc(C(F)(F)F)cc2)nn1Cc1cc(Cl)ccc1O,95.1 ± 1%
6,O=C(NCCCCN1CCN(c2cccc(Cl)c2Cl)CC1)c1ccc2c(c1)Cc1ccccc1-2,88.9 ± 4%
7,O=C1NC(=O)c2cc(Nc3ccc(F)cc3)c(Nc3ccc(F)cc3)cc21,86.353 ± 0.013%
8,N[C@@H](C(=O)O)c1ccc(C(=O)O)c(C(=O)O)c1,89 ± 7.8%
9,Cn1cc(C2=C(c3cn(CCCSC(=N)N)c4ccccc34)C(=O)NC2=O)c2ccccc21 [Ro 31-8220 mesylate],14.2 ± 0.54%
10,CCCn1c(=O)[nH]c2nc(-c3ccc(S(=O)(=O)O)cc3)[nH]c2c1=O,86.34 ± 0.58%
11,O/N=C/c1ccc(-c2ccc(O)c(F)c2)c(Cl)c1O,91.86 ± 0.49%
12,CCS(=O)(=O)N1CCC[C@@H]2CN3CCc4cc(OC)ccc4[C@@H]3C[C@@H]21,85.4 ± 2.9%
13,Cc1cc(C)cc(C(=O)N(C)[C@H](Cc2ccc(-c3ccccc3)cc2)C(=O)N[C@@H](Cc2c[nH]c3ccccc23)C(=O)O)c1,83.95 ± 0.62%
14,CN(CCCN1c2ccccc2CCc2ccccc21)CC(=O)c1ccc(Cl)cc1 [Lofepramine],89.6 ± 1.2%
15,O=c1cc(N2CCNCC2)oc2c(-c3ccccc3)cccc12,87.4 ± 1.8%
16,Nc1nc(NCC2CCC(CNS(=O)(=O)c3cccc4ccccc34)CC2)nc2ccccc12 (stereo not drawn),58.6 ± 2.7%
17,Cc1ccccc1C(=O)c1ccc(Nc2ccc(Br)cc2N)cc1Cl,84 ± 2.2%
18,NC(=O)N1c2ccccc2CC(O)c2ccccc21 (stereo not drawn) [Licarbazepine],86.1 ± 1.1%
19,Cc1ccc(/C=C2\CNC/C(=C\c3ccc(C)cc3)C2=O)cc1,34.4 ± 5.5%
20,CC(C)Oc1cccc(-n2c(CCc3c[nH]c4ccc(Br)cc34)nc3ccccc3c2=O)c1,92.8 ± 5.5%
21,C=C1/C(=C\C=C2/CCC[C@]3(C)[C@@H]([C@H](C)/C=C/[C@@H](O)C4CC4)CC[C@@H]23)C[C@@H](O)C[C@@H]1O [Calcipotriol],83.9 ± 3.1%
